This is an account of results in PubChem BioAssay.

Calls of active or inactive are those of the source.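 Rule for the calls, unless noted: active = inhibition above 20% together with a positive visual image hit; inconclusive = visual image hit but inhibition not above 20%; inactive = no visual image hit.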

The inhibition is the change of the read-out against control, counted positive when it falls.

The first test is described as follows: inhibitors of TNFa-induced NFkB p65 translocation, primary screen, imaging, HUVEC, MLSMR starter and 10KST1 sets (AID 438).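 For inhibition: signal is the nuclear over cytoplasmic p65 intensity ratio per well.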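 Note: compound added about 3h40 before a 20 min TNFalpha stimulation.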 The note with it: HUVEC TNFa-induced p65 nuclear translocation; cell count: measured here: nuclei count (cytotoxicity indicator), at 2.08 µM; inhibition: at 2 µM, stronger effect = higher value, 0% TNFa-plus-vehicle, 100% no-TNFa wells.
`COc1ccc(C(CNC(=O)c2cc(C)oc2C)N2CCOCC2)cc1` (stereo unspecified): the cell count is 711 and the inhibition was -0.8% (inactive).
As for `O=C(CSc1ccc2nnc(-c3ccccc3)n2n1)N1CCN(c2ccccc2)CC1`, the cell count worked out at 616 and the inhibition was 0.3% (inactive).
The matching figures for `O=C1NC(=O)C(CC(=O)N(Cc2ccco2)C2(C(=O)NC3CCCC3)CCCCC2)N1` (stereo unspecified): 670 and -7.4% (inactive).
For `O=C(NCc1cccs1)c1cc2c(s1)CCCC2`, the inhibition was -16.3% (inactive) and the cell count is 377.
The matching figures for `O=C(c1ccc(-c2ccccc2)cc1)N1CCN(c2ncccn2)CC1`: -21.2% (inactive) and 332.
The matching figures for `Cc1noc(/C=C/N(C)C)c1S(=O)(=O)N1CCCC(C(=O)N2CCc3ccccc32)C1` (stereo unspecified): -4% (inactive) and 620.
As to `Cc1cccnc1NC(=O)CCCN1C(=O)c2ccccc2C1=O`, the cell count was 366 and the inhibition was 1.7% (inactive).
The matching figures for `O=C1CC(c2ccccc2)CC(O)=C1C=NCCN1CCOCC1` (stereo unspecified): 541 and -2.9% (inactive).
In the case of `CCCCNC(=O)c1nc2ncc(Br)cn2n1`, the cell count was found to be 665 and the inhibition is 0% (inactive).
Turning to `COc1ccc(NC(=O)C(C)NS(=O)(=O)c2ccc(NC(C)=O)cc2)cc1Cl` (stereo unspecified), the inhibition was 2.8% (inactive) and the cell count came to 788.
The matching figures for `CCOc1cc(NC(=O)c2ccco2)c(OCC)cc1NC(=O)Cc1cccc(OC)c1`: -14.5% (inactive) and 592.
The matching figures for `COc1ccccc1Nc1nc2ccccc2[nH]1`: 4.7% (inactive) and 654.
The matching figures for `CCN1CCN(c2ncnc3c2cnn3-c2ccc(C)cc2C)CC1`: 1.3% (inactive) and 561.
On to `Cn1c(=O)[nH]c(=O)c2c1nc(NCCCn1ccnc1)n2Cc1cccc(Br)c1`, for which the cell count stood at 663 and the inhibition was -12.9% (inactive).
Consider `CN1CCN(C(=O)C2CCN(S(=O)(=O)c3ccc4c(c3)oc(=O)n4C)CC2)CC1`, for which the inhibition is -4.7% (inactive) and the cell count turned out to be 554.
Consider `CN(c1ccccc1C(N)=O)S(=O)(=O)c1ccccc1`, for which the cell count was determined as 385 and the inhibition was -2.9% (inactive).
`COCC(=O)N(C)c1nnc(-c2ccccn2)s1`: the inhibition was 1.4% (inactive) and the cell count amounted to 433.
The matching figures for `CCOC(=O)C1CCCN(C(=O)c2sc3nc(-c4ccccc4)cn3c2C)C1` (stereo unspecified): 13.2% (inactive) and 631.
The matching figures for `Cc1cc(C)nc(NC(=O)c2c(-c3c(Cl)cccc3Cl)noc2C)n1`: 2% (inactive) and 648.
For the compound `O=C(Nc1cnn(C23CC4CC(CC(C4)C2)C3)c1)c1cnn2c(C(F)(F)F)cc(-c3ccco3)nc12`, the inhibition was -8.8% (inactive) and the cell count is 501.
Consider `O=C(O)c1cccn2c(=O)c3ccccc3nc12`, for which the inhibition was -2.3% (inactive) and the cell count was 799.
The matching figures for `CC(C)Cn1c(N)c(C(=O)NCc2cccs2)c2nc3ccccc3nc21`: -2.4% (inactive) and 250.
The matching figures for `CCCS(=O)(=O)N1CCN(C(=O)c2cccs2)CC1`: 7.2% (inactive) and 559.
The matching figures for `Cc1nc(C)c(C(=O)C2=C(O)C(=O)N(CCN3CCOCC3)C2c2ccco2)s1` (stereo unspecified): -3.2% (inactive) and 244.
Take `Cc1ccc(S(=O)(=O)N2C(=O)CCC2C(=O)Nc2ccc3c(c2)OCCO3)cc1` (stereo unspecified): the cell count turned out to be 430 and the inhibition was 3.8% (inactive).
Consider `COc1cccc(C2=NOC(C(=O)N3CCc4ccccc4C3)C2)c1` (stereo unspecified), for which the cell count worked out at 606 and the inhibition was 4.7% (inactive).
`Cc1ccccc1C1CC(c2ccccc2)Nc2ncnn21` (stereo unspecified): the cell count was 561 and the inhibition was 0% (inactive).
The matching figures for `O=S(=O)(c1cccc2nsnc12)N1CCN(c2ncccn2)CC1`: 573 and -15.2% (inactive).
The matching figures for `CCN(CC)S(=O)(=O)c1cccc(-c2nnc(SCC(N)=O)n2CCc2ccccc2)c1`: 635 and -4.4% (inactive).
On to `O=C(O)c1cc(Cl)c(Cl)cc1C(=O)N1CCCC1`, for which the inhibition was 0% (inactive) and the cell count was determined as 291.
`Cc1cccc(N2C(=O)CC(N3CCN(c4cccc(C(F)(F)F)c4)CC3)C2=O)c1` (stereo unspecified): the cell count was 593 and the inhibition is -7.2% (inactive).
Take `COCCN(CCOC)c1ncnc2c1cnn2-c1ccccc1`: the cell count was 636 and the inhibition was -8.5% (inactive).
As to `Cc1csc(NC(=O)C2CCCO2)n1` (stereo unspecified), the cell count was 725 and the inhibition was -11.4% (inactive).
The matching figures for `COC(=O)c1cc2oc(C)cc2n1CC(=O)Nc1ccc(C)c(C)c1`: 386 and 9.1% (inactive).
The matching figures for `CCOc1ccc2nc(NC(=O)C3CCCN(S(=O)(=O)c4c(C)noc4C)C3)sc2c1` (stereo unspecified): 674 and -4% (inactive).
The matching figures for `Cc1ccccc1-n1nnnc1SCC(=O)Nc1ccc(S(=O)(=O)N2CCCC2)cc1`: 675 and -5.5% (inactive).
Regarding `Nn1cnnc1SCC(=O)Nc1ccc2c(c1)OCCO2`, the inhibition is 7.2% (inactive) and the cell count is 553.
As to `CCN(CC)S(=O)(=O)c1ccc(F)c(C(=O)NCCC(C)C)c1`, the cell count worked out at 497 and the inhibition is -22% (inactive).
The matching figures for `CCc1ccc(NC(=O)C2CC(=O)N(C(C)C)C2)cc1` (stereo unspecified): 346 and -6.8% (inactive).

Another test is described as follows: reduction of polyQ htt aggregates in cells – imaging, exon1htt(103Q)mCFP cells, high-content imaging, primary screen (AID 483;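 active = visual image review flags a hit and inhibition of aggregation exceeds 20%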;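 note: compound exposure lasted 3 days before fixation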;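 for nuclei count: percent of the per-plate median nuclei count of sample wells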). The note with it: exon1htt(103Q)mCFP cell line, aggregate imaging, at 2 µM; inhibition of aggregation: stronger effect = higher value; nuclei count: measured here: cell count, toxicity.
In the case of `COc1ccc(C(CNC(=O)c2cc(C)oc2C)N2CCOCC2)cc1` (stereo unspecified), the nuclei count was found to be 103% and the inhibition of aggregation was -5.3% (inactive).
The matching figures for `O=C(CSc1ccc2nnc(-c3ccccc3)n2n1)N1CCN(c2ccccc2)CC1`: 110% and 9.9% (inactive).
The matching figures for `O=C1NC(=O)C(CC(=O)N(Cc2ccco2)C2(C(=O)NC3CCCC3)CCCCC2)N1` (stereo unspecified): 106% and 28.8% (active).
The matching figures for `O=C(NCc1cccs1)c1cc2c(s1)CCCC2`: 89.1% and 5.1% (inactive).
On to `O=C(c1ccc(-c2ccccc2)cc1)N1CCN(c2ncccn2)CC1`, for which the nuclei count came to 76% and the inhibition of aggregation was 11.5% (inactive).
The matching figures for `Cc1noc(/C=C/N(C)C)c1S(=O)(=O)N1CCCC(C(=O)N2CCc3ccccc32)C1` (stereo unspecified): 86.6% and -4.7% (inactive).
With `Cc1cccnc1NC(=O)CCCN1C(=O)c2ccccc2C1=O`, the nuclei count came out at 102% and the inhibition of aggregation was -11.4% (inactive).
The matching figures for `O=C1CC(c2ccccc2)CC(O)=C1C=NCCN1CCOCC1` (stereo unspecified): 94.3% and 24.1% (inactive).
The matching figures for `CCCCNC(=O)c1nc2ncc(Br)cn2n1`: 109% and -12.4% (inactive).
Take `COc1ccc(NC(=O)C(C)NS(=O)(=O)c2ccc(NC(C)=O)cc2)cc1Cl` (stereo unspecified): the inhibition of aggregation was -14.8% (inactive) and the nuclei count is 105%.
The matching figures for `CCOc1cc(NC(=O)c2ccco2)c(OCC)cc1NC(=O)Cc1cccc(OC)c1`: -4.3% (inactive) and 107%.
In the case of `COc1ccccc1Nc1nc2ccccc2[nH]1`, the nuclei count stood at 94.6% and the inhibition of aggregation is 4.6% (inactive).
The matching figures for `CCN1CCN(c2ncnc3c2cnn3-c2ccc(C)cc2C)CC1`: 94.2% and -28.5% (inactive).
The matching figures for `Cn1c(=O)[nH]c(=O)c2c1nc(NCCCn1ccnc1)n2Cc1cccc(Br)c1`: 68.9% and 8.6% (inactive).
`CN1CCN(C(=O)C2CCN(S(=O)(=O)c3ccc4c(c3)oc(=O)n4C)CC2)CC1`: the nuclei count is 100% and the inhibition of aggregation is 8.3% (inactive).
The matching figures for `CN(c1ccccc1C(N)=O)S(=O)(=O)c1ccccc1`: 95.6% and -21.8% (inactive).
The matching figures for `COCC(=O)N(C)c1nnc(-c2ccccn2)s1`: 84.4% and 16.5% (inactive).
The matching figures for `CCOC(=O)C1CCCN(C(=O)c2sc3nc(-c4ccccc4)cn3c2C)C1` (stereo unspecified): 103% and 5.7% (inactive).
With `Cc1cc(C)nc(NC(=O)c2c(-c3c(Cl)cccc3Cl)noc2C)n1`, the inhibition of aggregation is 3.9% (inactive) and the nuclei count was determined as 95.5%.
Turning to `O=C(Nc1cnn(C23CC4CC(CC(C4)C2)C3)c1)c1cnn2c(C(F)(F)F)cc(-c3ccco3)nc12`, the inhibition of aggregation is -4.4% (inactive) and the nuclei count stood at 108%.
The matching figures for `O=C(O)c1cccn2c(=O)c3ccccc3nc12`: -14.1% (inactive) and 84.3%.
The matching figures for `CC(C)Cn1c(N)c(C(=O)NCc2cccs2)c2nc3ccccc3nc21`: -3.1% (inactive) and 68.4%.
With `CCCS(=O)(=O)N1CCN(C(=O)c2cccs2)CC1`, the inhibition of aggregation is 5.4% (inactive) and the nuclei count came out at 91%.
For `Cc1nc(C)c(C(=O)C2=C(O)C(=O)N(CCN3CCOCC3)C2c2ccco2)s1` (stereo unspecified), the nuclei count was determined as 86.3% and the inhibition of aggregation is 0.6% (inactive).
For the compound `Cc1ccc(S(=O)(=O)N2C(=O)CCC2C(=O)Nc2ccc3c(c2)OCCO3)cc1` (stereo unspecified), the nuclei count is 101% and the inhibition of aggregation is -9.4% (inactive).
The matching figures for `COc1cccc(C2=NOC(C(=O)N3CCc4ccccc4C3)C2)c1` (stereo unspecified): 97.3% and 11% (inactive).
The matching figures for `Cc1ccccc1C1CC(c2ccccc2)Nc2ncnn21` (stereo unspecified): 92.1% and -26.3% (inactive).
The matching figures for `O=S(=O)(c1cccc2nsnc12)N1CCN(c2ncccn2)CC1`: 99.7% and 5.1% (inactive).
For the compound `CCN(CC)S(=O)(=O)c1cccc(-c2nnc(SCC(N)=O)n2CCc2ccccc2)c1`, the nuclei count worked out at 105% and the inhibition of aggregation was -2.2% (inactive).
The matching figures for `O=C(O)c1cc(Cl)c(Cl)cc1C(=O)N1CCCC1`: 88.1% and 14.8% (inactive).
The matching figures for `Cc1cccc(N2C(=O)CC(N3CCN(c4cccc(C(F)(F)F)c4)CC3)C2=O)c1` (stereo unspecified): 126% and 3.8% (inactive).
The matching figures for `COCCN(CCOC)c1ncnc2c1cnn2-c1ccccc1`: 113% and -21.1% (inactive).
As to `Cc1csc(NC(=O)C2CCCO2)n1` (stereo unspecified), the inhibition of aggregation is -7.3% (inactive) and the nuclei count is 101%.
Take `COC(=O)c1cc2oc(C)cc2n1CC(=O)Nc1ccc(C)c(C)c1`: the nuclei count worked out at 103% and the inhibition of aggregation is 6.1% (inactive).
The matching figures for `CCOc1ccc2nc(NC(=O)C3CCCN(S(=O)(=O)c4c(C)noc4C)C3)sc2c1` (stereo unspecified): 108% and -0.7% (inactive).
For `Cc1ccccc1-n1nnnc1SCC(=O)Nc1ccc(S(=O)(=O)N2CCCC2)cc1`, the nuclei count is 96.4% and the inhibition of aggregation is 11% (inactive).
As for `Nn1cnnc1SCC(=O)Nc1ccc2c(c1)OCCO2`, the inhibition of aggregation was -23.3% (inactive) and the nuclei count stood at 96%.
For `CCN(CC)S(=O)(=O)c1ccc(F)c(C(=O)NCCC(C)C)c1`, the nuclei count was 79.2% and the inhibition of aggregation was 37.4% (inactive).
Consider `CCc1ccc(NC(=O)C2CC(=O)N(C(C)C)C2)cc1` (stereo unspecified), for which the nuclei count was 92.5% and the inhibition of aggregation was 23.8% (inactive).
